Screening data: PubChem, several laboratories
Tat export inh = E. coli Tat export inhibitors, primary screen, MC4100, TorA-mCherry reporter, fluorescence, single point; inhibition, % at 10 µM; 340,000 tested, 0.036% active; AID 488895, 2010;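 active means mean replicate inhibition at least 50% and at least half of replicates individually reaching 50%; inconclusive means only one of the two criteria met; inactive means neither criterion met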;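 further: exported cargo escapes ClpAP degradation while cytoplasmic cargo is degraded and loses fluorescence; 0% = median of neutral control wells and 100% = median of NaSCN control wells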
E coli growth-1 = E. coli V3065 growth inhibition, primary screen, counter-screen for AddAB inhibitor project, absorbance, OD600 | 330,000 tested, 0.27% active | 18 h | inhibition, % at 11.9 µM;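 active means inhibition above the campaign's mean inhibition across all tested compounds plus 3 SD, cut at about 9.9% in these data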;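 further: uninfected addAB+ strain grown without phage in ampicillin broth; 0% = DMSO wells and 100% = ciprofloxacin 0.95 µg/ml wells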
E coli growth-2 = E. coli growth inhibition, primary screen, OD600; Escherichia coli growth, 23 h; hits give low values; OD600 absorbance (concentration not given with the values); 330,000 tested, 0.21% active;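 active means OD600 absorbance below the run mean of sample wells minus 3.6 SD, in any replicate, cut at about 0.56 in these data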
AddAB inh = growth inhibition of E. coli expressing H. pylori AddAB, primary screen, AddAB inhibitor project, absorbance. inhibition, % at 11.9 µM. 330,000 tested, 0.29% active. AID 435030, 2010; in the data active means inhibition above about 12%;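 further: 0% = vehicle wells of infected cells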
phage Ecoli inh = growth loss of phage-infected E. coli, primary screen, RecBCD inhibitor project, absorbance, with phage, HTS | inhibition, % at 11.9 µM | 360,000 tested, 0.26% active | AID 651602, 2012; in the data active means inhibition above about 11%
RecBCD conf = growth loss of phage-infected RecBCD+ E. coli, confirmation, RecBCD inhibitor project, absorbance, E. coli V66, T4 gene 2 phage; 890 tested, 45% active; shares compounds with phage Ecoli inh; E. coli V66 + T4 2- phage, growth OD; inhibition, % at 11.9 µM;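 active means mean inhibition over triplicates exceeding the hit threshold derived in the original primary screen, cut at about 11% in these data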
Ecoli viability = E. coli viability inhibition, counter-screen for RecBCD inhibitor project, absorbance, high throughput; shares compounds with phage Ecoli inh; absorbance (OD) growth; inhibition, % at 11.9 µM; 890 tested, 29% active; in the data active means inhibition above about 20%;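 further: E. coli strain V66 grown with compound alone and no phage infection; 0% = bacteria with DMSO vehicle only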
AddAB phage OD = growth loss of phage-infected AddAB-carrying E. coli, confirmation, counter-screen for RecBCD inhibitor project, absorbance, E. coli V3065, T4 phage; AID 651984, 2013; 890 tested, 45% active; inhibition, % at 11.9 µM; E. coli expressing H. pylori AddAB + T4 phage, OD growth; gene 2 mutant T4, recBCD-deleted host; shares compounds with phage Ecoli inh;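 active means mean inhibition above the solvent-only control wells' mean plus 3 SD, cut at about 22% in these data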;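 further: higher means less bacterial growth from phage killing when AddAB is blocked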
Starred values were filed as active, the others as inactive; ? = inconclusive; nt = no result given. Shown are actives, neighbours in structure and some others; about 0.5% of the full set was active somewhere.

SMILES	Tat export inh	E coli growth-1	E coli growth-2	AddAB inh	phage Ecoli inh	RecBCD conf	Ecoli viability	AddAB phage OD
Cc1ccnc2c1ccc1cccnc12	2	nt	0.37*	nt	14*	13*	17	17
CCN(CC)c1ccc(C=NNC(=O)Cc2ccc(OC)c(OC)c2)cc1	nt	nt	0.61	nt	nt	nt	nt	nt
CCn1ncc(C2CC3CN(Cc4cccc(Cl)c4)C(=O)[C@]34CCCN24)c1C (stereo not given in full)	nt	nt	0.71	nt	nt	nt	nt	nt
CCOC(=O)NC(=O)C(C#N)=Cc1ccccc1	nt	nt	0.73	nt	nt	nt	nt	nt
COc1ccc(C2CC=C(C(=O)O)C(c3ccc(F)cc3)N2S(=O)(=O)c2ccc(C)cc2)cc1OC (stereo not given)	nt	nt	0.72	nt	nt	nt	nt	nt
S=C(NCCc1ccccc1)NC1CCCCCC1	-1	3	0.65	2	2	nt	nt	nt
Cc1ccc(-c2cc(C(=O)Nc3ccncc3)c3ccccc3n2)cc1	2	1	0.71	-1	3	nt	nt	nt
Cn1cc([N+](=O)[O-])c(C(=O)N/N=C/c2ccc([N+](=O)[O-])cc2)n1	-2	1	nt	6	11*	-1	-1	0
CCC(C)(C(=O)NC1CCCCC1)N(Cc1cccs1)C(=O)c1ccccn1 (stereo not given)	-4	0	0.72	-1	1	nt	nt	nt
NC(=S)NN=Cc1nccc2c(N)cccc12	nt	nt	nt	nt	23*	32*	39*	35*
NC(=NOC(=O)c1ccccc1Cl)c1ncc([N+](=O)[O-])s1	nt	nt	0.6	nt	nt	nt	nt	nt
CCOC1OC(C(=O)NCc2ccccc2)=CC(C(C)(C)C)C1CCCO (stereo not given)	nt	nt	0.7	nt	nt	nt	nt	nt
COc1ccccc1N1CCN(Cc2cc(Br)c(O)c3ncccc23)CC1	-4	12*	0.8	10	12*	4	7	-3
O=[N+]([O-])c1ccc(NC(c2ccccc2)c2ccc3cccnc3c2O)cc1 (stereo not given)	3	nt	0.74	nt	7	nt	nt	nt
COc1ccc(C(=O)NC(=S)NNC(=O)c2ccco2)cc1	-1	-4	0.64	0	-5	nt	nt	nt
O=C(/C=C/c1ccccc1)c1cc(Br)ccc(=O)c1O	-10	10*	0.71	9	27*	16*	22*	6
NC(=S)N/N=C/c1ccc(C(F)(F)F)cc1	-4	2	nt	0	4	nt	nt	nt
Cc1c(Cl)sn(-c2ccc(Cl)cc2)c1=O	?	nt	0.062*	nt	98*	99*	100*	100*
Cc1ccc(CC(NC(=O)c2ccccc2)C(=O)NC(Cc2ccccc2)C(=O)O)cc1 (stereo not given)	-10	0	0.71	3	2	nt	nt	nt
CC(C)CN1C(Nc2ccccc2)=NCC1C (stereo not given)	nt	nt	0.68	nt	nt	nt	nt	nt
OCCC1CC(O)C(O)[C@@]2(Cc3ccccc3CO2)O1 (stereo not given in full)	nt	nt	0.68	nt	nt	nt	nt	nt
Nc1ncn([C@H]2C[C@H](O)[C@@H](CO)O2)c(=O)n1	-9	4	nt	3	12*	14*	8	34*
FC(F)(F)c1ccc(NC(=S)NC2CCCCC2)cc1	0	9	0.64	10	15*	7	8	9
CC(C)C[C@H]1CNC(=S)N1C[C@H]1CCCN1C[C@H](Cc1ccccc1)N1C[C@H](Cc2ccc(O)cc2)N(CC2CCCCC2)C1=S	nt	nt	nt	nt	12*	2	-1	3
O=C(COc1ccccc1Cl)Nc1nnc(S(=O)(=O)N2CCCC2)s1	3	1	0.77	1	36*	-2	-2	-1
SMILES	Tat export inh	E coli growth-1	E coli growth-2	AddAB inh	phage Ecoli inh	RecBCD conf	Ecoli viability	AddAB phage OD
O=C(/C(=N/N=C/c1ccc(O)c(O)c1O)c1ccccc1)c1ccccc1	6	6	nt	7	12*	6	6	7
Cc1ccc(-c2cnc(C(O)c3cc(C)cc(C)c3)[nH]2)cc1 (stereo not given)	nt	nt	nt	nt	17*	11*	14	14
Nc1ccc(S(=O)(=O)Nc2ncccn2)cc1	-2	1	0.61	2	11*	6	3	13
O=[N+]([O-])c1cc(Cl)c(O)c2ncccc12	-1	nt	0.068*	nt	44*	53*	55*	46*
CN(C)CCCNC(=O)c1ccc(-c2cc(O)c3ncccc3c2)cc1	5	6	0.61	6	3	nt	nt	nt
Nc1ccc(Cn2ccc3c4c(N)nc(N)nc4ccc32)cc1	17	nt	nt	nt	100*	103*	105*	105*
CCc1nnc(NS(=O)(=O)c2ccc(N)cc2)s1	8	8	0.63	8	12*	8	5	19
COCCCNC(=S)NN=Cc1ccc(N(C)C)cc1Cl	nt	nt	0.67	nt	nt	nt	nt	nt
CO[C@H]1C=CO[C@@]2(C)Oc3c(C)c(O)c4c(O)c(c(C=NN5CCN(C)CC5)c(O)c4c3C2=O)NC(=O)C(C)=CC=C[C@H](C)[C@H](O)[C@@H](C)[C@@H](O)[C@@H](C)[C@H](OC(C)=O)[C@@H]1C	75*	42*	nt	49*	76*	78*	90*	93*
OC(c1cccc(Cl)c1)c1ncc(-c2ccc3ccccc3c2)[nH]1 (stereo not given)	nt	nt	nt	nt	15*	12*	16	20
COc1cccc(N=Nc2ccc3cccnc3c2O)c1	-5	15*	0.71	7	14*	6	10	6
O=[N+]([O-])c1cc([N+](=O)[O-])c(Oc2c(Cl)cccc2Cl)cc1NN1CCCCC1	1	0	0.71	4	13*	-3	-4	-1
NC(=O)C1CC2(CC(c3cccc(NC(=O)CC(c4ccccc4)c4ccccc4)c3)=NO2)CN1C(=O)CC(c1ccccc1)c1ccccc1 (stereo not given)	nt	nt	0.72	nt	nt	nt	nt	nt
CCOC(=O)C(=NNc1cc(Cl)ccc1Cl)N1CC(C)OC(C)C1 (stereo not given)	nt	nt	0.7	nt	nt	nt	nt	nt
Cc1nnc(NC(=O)CSc2ccc(-c3cccnc3)nn2)s1	-4	1	0.66	1	4	nt	nt	nt
O=[N+]([O-])c1ccc(O)c2ncccc12	20	67*	0.066*	64*	62*	79*	74*	69*
CNC(CC(C)C)C(=O)NC1C(=O)NC(CC(N)=O)C(=O)NC2C(=O)NC3C(=O)NC(C(=O)NC(C(=O)O)c4cc(O)cc(O)c4-c4cc3ccc4O)C(O)c3ccc(c(Cl)c3)Oc3cc2cc(c3OC2OC(CO)C(O)C(O)C2OC2CC(C)(N)C(O)C(C)O2)Oc2ccc(cc2Cl)C1O (stereo not given)	-35	1	nt	-2	11*	4	8	15
Fc1ccc(NC(=S)NCc2ccccc2)cc1	14	1	0.65	2	3	nt	nt	nt
CCN1C(=O)C2C(c3ccc(Cl)cc3)N3C(=O)CN(CC4CC4)C(=O)[C@@]3(Cc3ccccc3)C2C1=O (stereo not given in full)	nt	nt	0.68	nt	nt	nt	nt	nt
Oc1ccc(/C=N/N=C(c2ccccc2)c2ccccc2)c(O)c1O	1	5	nt	6	14*	2	4	5
